The source of these data is PubChem BioAssay.

Where a name gives a salt, the structure may show the parent alone. A number with no mark means an inactive call.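 Rule for the calls: active = at least 20% inhibition of 6-phosphogluconate dehydrogenase activity; inactive = the rest.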 Where a SMILES comes first, the peptide text is derived from it. The star is where a group is joined. Tfa = O=C(C(F)(F)F)*

6-phosphogluconate dehydrogenase, decarboxylating (Homo sapiens), sequence (P52209 whole entry, looked up): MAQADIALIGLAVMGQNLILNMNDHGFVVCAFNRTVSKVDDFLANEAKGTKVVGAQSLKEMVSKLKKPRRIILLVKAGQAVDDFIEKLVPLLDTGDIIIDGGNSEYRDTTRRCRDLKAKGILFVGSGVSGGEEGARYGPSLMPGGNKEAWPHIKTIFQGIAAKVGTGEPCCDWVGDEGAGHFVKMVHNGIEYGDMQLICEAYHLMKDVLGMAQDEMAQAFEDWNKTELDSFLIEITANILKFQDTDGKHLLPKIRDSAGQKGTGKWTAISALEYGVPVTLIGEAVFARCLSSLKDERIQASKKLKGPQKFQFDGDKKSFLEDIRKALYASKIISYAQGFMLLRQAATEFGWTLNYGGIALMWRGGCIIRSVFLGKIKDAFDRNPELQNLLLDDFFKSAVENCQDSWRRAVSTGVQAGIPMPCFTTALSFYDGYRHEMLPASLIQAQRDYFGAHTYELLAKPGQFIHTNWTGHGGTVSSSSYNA

This assay addresses 6-phosphogluconate dehydrogenase, decarboxylating (Homo sapiens) (UniProt P52209). The experiment in a line: inhibition of human phosphogluconate dehydrogenase – biochemical, recombinant enzyme, NADPH absorbance, primary screen (AID 1159550). The note with it: recombinant 6PGD, NADPH absorbance 341 nm; at 10 µM; hits give high values.
For the compound `CC(=O)O[C@H]1CCC2(C)C(=CCC3C2CCC2(C)C3CC3OC4(CCC(C)CO4)C(C)C32)C1` (stereo not given in full), the inhibition (in general, the change of the read-out against control, counted positive when it falls) is -0.838%.
The result for `CC(C)CCCC(C)C1CCC2C3CC(=O)[C@H]4CC(O)CCC4(C)C3CCC12C` (stereo not given in full) reads -4.09%; that for `CC(=O)OC1CCC2(C)C(CCC3(C)C2CC=C2C4CC(C)(C)CCC4(C)CCC23C)C1(C)C` (stereo not given), 3.75%.
The value for `O=C(O[C@@H]1Cc2c(O)cc(O)cc2O[C@@H]1c1cc(O)c(=O)c2c(O)c(O)cc([C@H]3Oc4cc(O)cc(O)c4C[C@H]3O)c2c1)c1cc(O)c(O)c(O)c1` was 8.68%; that for `CC(C)CCC[C@@H](C)[C@H]1CC[C@H]2[C@@H]3CC[C@H]4CCCC[C@]4(C)[C@H]3CC[C@]12C` was 11.6%; that for `CNC(C)[C@@H]1CC[C@@H](N)[C@@H](OC2C(O)[C@@H](OC3OC[C@](C)(O)C(NC)[C@H]3O)[C@H](N)C[C@@H]2N)O1` (stereo not given in full) was 1.04%.
In the case of `COC(=O)C[C@H]1C(C)(C)C(=O)[C@@H]2CC3=C4CC(=O)O[C@@H](c5ccoc5)[C@]4(C)CC[C@@H]3C1(C)C2=O`, the inhibition was -2.15%.
The value for `CC(=O)O[C@H]1CC[C@]2(C)C(C[C@H](OC(C)=O)[C@]3(C)C4=CC(=O)O[C@H](c5ccoc5)[C@@]4(C)CCC23)C1(C)C` (stereo not given in full) was -15.5%; that for `CC1(C)C(=O)[C@H]2C[C@]3(O)C4=CC(=O)O[C@@H](c5ccoc5)[C@@]4(C)CCC3[C@](C)(C2=O)[C@H]1CC(=O)O` (stereo not given in full) was -7.25%; that for `CC(=O)O[C@H]1CC[C@]2(C)[C@H]3C(=O)C=C4[C@@H]5[C@@H](C)[C@H](C)CC[C@]5(C(=O)O)CC[C@@]4(C)[C@]3(C)CC[C@H]2C1(C)C` was 4.87%.
The value for `C=C1C(C)(C)[C@@]2(Cl)C(Cl)[C@]1(Cl)C(Cl)(Cl)C2(Cl)Cl` (stereo not given in full) was 6.23%; that for `CC(=O)OC1CC[C@@]2(C)C(CC[C@H]3[C@@H]4CC=C(C(C)=O)[C@@]4(C)C(=O)C[C@@H]32)C1` (stereo not given in full) was 4.79%; that for `COc1ccc(C2COc3c(ccc(O)c3OC)C2)c(OC)c1O` (stereo not given) was -5.05%.
The result for `COc1ccccc1/C=C/C(=O)O` reads 11.5%; that for `COc1ccc2c(=O)cc(-c3ccccc3OC)oc2c1`, 3.35%.
As for `C[C@@H]1CC[C@@]2(OC1)O[C@H]1C[C@H]3[C@@H]4CC=C5C[C@@H](O)CC[C@]5(C)[C@H]4CC[C@]3(C)[C@H]1[C@@H]2C`, the inhibition was 10.6%.
The result for `COc1c(C(C)C)oc2cc3oc(=O)ccc3cc12` reads 2.98%; that for `CC1CCC(C(C)C)C(O)C1` (stereo not given), -10.6%; that for `CC(C)C[C@H](NC(=O)OCC1c2ccccc2-c2ccccc21)C(=O)O`, 2.94%.
Take `NC(=O)c1cc[n+](CC2=C(C(=O)O)N3C(=O)[C@H](NC(=O)C(c4ccccc4)S(=O)(=O)[O-])[C@@H]3SC2)cc1` (stereo not given in full): the inhibition is -12%.
The value for `CC1(C)C=Cc2c(cc3occ(-c4ccc5c(c4)OCO5)c(=O)c3c2O)O1` was -4.68%.
The result for `CC[C@@H](CC[C@@H](C)[C@H]1CC[C@H]2[C@@H]3CC=C4C[C@@H](O)CC[C@]4(C)[C@H]3CC[C@]12C)C(C)C` reads 10.4%; that for `CC(=O)O[C@@H]1CC2C(C)(C)C(=O)CC[C@]2(C)C2CC[C@]3(C)C(=CC(=O)O[C@H]3c3ccoc3)[C@@]21C` (stereo not given in full), 14.2%; that for `CC(=O)C1CCC2C3CC=C4CC(O)CCC4(C)C3CCC12C` (stereo not given), -15.3%.
The value for `CC(=O)OC(C)(CCC=C(C)C)C1CC=C(C)CC1` (stereo not given) was 0.603%; that for `CC(C)CCCCCOC(=O)COc1ccc(Cl)cc1Cl` was -8.81%; that for `C=C1C(=O)OC2C[C@]3(C)[C@H](C(C)=CC[C@@H]3O)[C@@H](O)C12` (stereo not given in full) was 18.1%.
Consider `CC(=O)O[C@@H]1C[C@H]2C(C)(C)C(=O)[C@@H]3O[C@@H]3[C@]2(C)[C@H]2CC[C@@]3(C)[C@H](c4ccoc4)OC(=O)[C@H]4O[C@]43[C@@]21C`, for which the inhibition was -3.37%.
As to `Nc1nc2c(ncn2[C@H]2C[C@H](O)[C@@H](CO)O2)c(=O)[nH]1`, the inhibition is -9.26%.
Regarding `O=C(Oc1cc(OC(=O)c2ccccc2)c2c(c1)O[C@H](c1ccc(OC(=O)c3ccccc3)c(OC(=O)c3ccccc3)c1)[C@@H](OC(=O)c1ccccc1)C2)c1ccccc1`, the inhibition is -9.47%.
The value for `C=CCCCCCCCCCCC[C@@H](O)C[C@@H](O)CO` was -7.76%; that for `CC(=O)Oc1ccc(/C=C2\N=C(c3ccccc3)OC2=O)cc1` was 0.187%.
For `C/C=C(/C)C(=O)O[C@H]1Cc2c(ccc3ccc(=O)oc23)OC1(C)C`, the inhibition is 9.34%.
`CC(C)[C@H](NC(=O)[C@H](Cc1ccc(O)cc1)NC(=O)[C@@H](NC(=O)C(F)(F)F)C(C)C)C(=O)O` (Tfa-Val-Tyr-Val-OH): the inhibition is -6.07%.
The value for `O[n+]1ccccc1[S-].O[n+]1ccccc1[S-].[Zn]` was 12.7%; that for `O=C(O[C@@H]1Cc2c(O)cc(O)cc2O[C@@H]1c1cc(O)c(O)c(O)c1-c1c([C@H]2Oc3cc(O)cc(O)c3C[C@H]2O)cc(O)c(O)c1O)c1cc(O)c(O)c(O)c1` was 1.5%; that for `CN[C@H]1[C@@H](O[C@@H]2[C@@H](O[C@H]3[C@H](O)[C@@H](O)[C@H](N=C(N)N)[C@@H](O)[C@@H]3N=C(N)N)O[C@H](C)[C@@]2(O)C=O)O[C@H](CO)[C@@H](O)[C@@H]1O` was 6.7%.
The value for `COc1ccc(-c2coc3cc(O)ccc3c2=O)c(OC)c1O` was 1.46%; that for `CC(=O)O[C@@H]1CC2C(C)(C)[C@H](O)C[C@H](O)[C@]2(C)C2CC[C@@]3(C)C(=CC(=O)O[C@H]3c3ccoc3)[C@@]21C` (stereo not given in full) was 13.2%; that for `COC(=O)C[C@H]1C(C)(C)C(OC(C)=O)[C@]2(O)C=C3C4CC(=O)O[C@@H](c5ccoc5)[C@]4(C)CCC3[C@@]1(C)C2=O` (stereo not given in full) was -4.04%.
